# The campaign covered roughly 310,000 compounds. About 14,000 (4.5%) showed an effect of 50% or more. Effects have a minus sign here. What follows is part of a selection rich in strong results, with near analogues and random picks from the rest.
# Target: human ether-à-go-go-related gene (hERG) potassium channel (human, UniProt Q12809)
# Assay: primary screen, population patch clamp on CHO cells stably expressing hERG; higher = less effect of the substance
# Method: Briefly, Chinese hamster ovary (CHO) cells stably expressing the hERG channel were dislodged from tissue culture flasks and dispensed into PPC plates. […] During the recording, background leak currents were estimated by a 100 ms step to -80 mV from an initial holding potential of -70 mV and subtracted from the subsequent current measurement. The campaign was conducted in two phases using slight differences in recording protocol. In the first phase, the initial voltage pulse used a 100 ms step to -30 mV from a holding potential of -70 mV, a 2 s conditioning step to +25 mV, and a 2 s test step to -30 mV. During the second phase of the screen, the potential during the conditioning step was raised to +45 mV. In both phases of the campaign, a secondary voltage pulse was applied using the same parameters as the second phase initial pulse. The initial and secondary pulses were applied in the absence of compound, and upon application of 1 μM and 10 μM test concentrations. […]
# 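Note: peak tail current of the secondary pulse compared with the same well before compound.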
# Chain of human ether-à-go-go-related gene (hERG) potassium channel (Q12809 whole entry, looked up): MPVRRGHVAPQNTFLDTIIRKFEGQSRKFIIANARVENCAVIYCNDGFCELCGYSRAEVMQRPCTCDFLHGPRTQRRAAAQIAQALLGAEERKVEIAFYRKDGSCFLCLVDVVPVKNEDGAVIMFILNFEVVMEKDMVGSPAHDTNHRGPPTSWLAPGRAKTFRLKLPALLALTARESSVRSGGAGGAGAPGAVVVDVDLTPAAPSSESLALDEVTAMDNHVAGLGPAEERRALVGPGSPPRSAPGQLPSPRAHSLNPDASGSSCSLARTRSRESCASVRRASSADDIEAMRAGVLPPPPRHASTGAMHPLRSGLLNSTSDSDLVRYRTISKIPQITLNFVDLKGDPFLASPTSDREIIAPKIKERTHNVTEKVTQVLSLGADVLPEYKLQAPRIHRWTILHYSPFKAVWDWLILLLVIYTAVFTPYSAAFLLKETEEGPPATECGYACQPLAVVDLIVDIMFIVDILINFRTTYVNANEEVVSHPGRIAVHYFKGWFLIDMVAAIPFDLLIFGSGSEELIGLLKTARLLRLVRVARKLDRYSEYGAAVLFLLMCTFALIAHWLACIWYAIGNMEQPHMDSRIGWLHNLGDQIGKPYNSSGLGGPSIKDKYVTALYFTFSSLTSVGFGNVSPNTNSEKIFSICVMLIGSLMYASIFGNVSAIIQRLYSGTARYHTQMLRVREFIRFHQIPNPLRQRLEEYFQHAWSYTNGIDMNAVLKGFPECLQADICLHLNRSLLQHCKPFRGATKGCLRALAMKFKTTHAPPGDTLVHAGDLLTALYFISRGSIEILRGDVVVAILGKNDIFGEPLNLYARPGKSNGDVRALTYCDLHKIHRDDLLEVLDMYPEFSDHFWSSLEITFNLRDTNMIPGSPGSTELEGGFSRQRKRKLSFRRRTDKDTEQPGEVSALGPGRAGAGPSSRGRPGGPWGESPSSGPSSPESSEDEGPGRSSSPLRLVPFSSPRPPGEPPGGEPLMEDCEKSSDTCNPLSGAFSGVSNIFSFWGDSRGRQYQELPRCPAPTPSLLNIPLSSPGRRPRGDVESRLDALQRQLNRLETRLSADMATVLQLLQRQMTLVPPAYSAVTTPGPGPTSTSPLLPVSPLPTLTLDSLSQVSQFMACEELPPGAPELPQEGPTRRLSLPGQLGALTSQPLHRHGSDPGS
row,Structure (SMILES),"hERG current change (%, negative = inhibition) at 10uM"
1,c1ccc(CCCN2CCN(c3ccccc3)CC2)cc1,-61.3%
2,Fc1ccc(-n2cc(-c3ccccc3)[n+]3c2SCC3)cc1.[Br-],-22.7%
3,COc1ccc(CN(C2CCCC2)S(=O)(=O)c2ccc(-n3cnnn3)c(OC)c2)cc1OC,-28.1%
4,Oc1cccc(C2c3[nH]c4ccccc4c3CCN2Cc2cnn(-c3ccccc3)c2)c1 (stereo not drawn),-35.3%
5,Cc1ccc(C(=O)N2CCN(c3ccc(NC(=O)c4cccnc4Cl)cc3)CC2)cc1,-27.8%
6,COC(=O)c1ccccc1NC(=O)N1CCN(S(=O)(=O)c2ccc(Cl)cc2)CC1,7.58%
7,CN(C)CCNc1oc(-c2cccc(Cl)c2)nc1C#N,-36.2%
8,O=C(CSc1nnnn1-c1ccccc1)Nc1ccc(Cl)cn1,2.66%
9,CCCOc1ccc(S(=O)(=O)N2CCCC2)cc1[N+](=O)[O-],-30.1%
10,O=C(Nc1ccc(Oc2cccnc2)cc1)C1CCN(Cc2ccc(F)cc2)CC1,-55.2%
11,CCN1CCN(CC(=O)Nc2sc3c(c2C#N)CCC(C)C3)CC1 (stereo not drawn),-51.7%
12,CCCCCNCc1ccc(Br)cc1.Cl,-33.3%
13,Cn1c(=O)cc(SCC(=O)NCCCN2CCOCC2)c2ccc(Cl)cc21,-3.15%
14,COc1cc(C(=O)N2CCN(c3ccccc3F)CC2)ccc1OCC(=O)N1CCOCC1,-60.9%
15,O=C(NCCN1CCN(c2ccccc2)CC1)C1(S(=O)(=O)c2ccc(Cl)cc2)CC1,-50.2%
16,COc1ccc(CNC(=O)c2cnc3cc(C)ccn3c2=O)cc1,-8.79%
17,CC1CCN(c2nnc(-c3cccs3)c3ccccc23)CC1,-41.6%
18,CSc1ccc(NC(=O)NCCCN2CCN(c3ccccc3F)CC2)cc1,-55.1%
19,Clc1ccc(-c2nnc(SCc3ccon3)o2)c(Cl)c1,-33.9%
20,O=C(c1cccs1)c1ccc(-c2cccs2)s1,1.57%
21,O=S(=O)(Nc1ccccc1N1CCOCC1)c1ccc(F)c(Cl)c1,-18.6%
22,NC(=S)Nc1cc2ccccc2c2ccccc12,6.65%
23,COc1ccc(/C=C/C(=O)Nc2nc(N)n(-c3ccccc3)n2)cc1,-53%
24,Cc1ccc(C)c(NC(=S)NCc2ccccc2)c1,13.8%
25,CC1CCN(CCCNC(=O)CN2CCN(Cc3ccc(Cl)cc3)C2=O)CC1,-55.2%
26,CCc1cc(C(=O)N(C)CC(=O)Nc2c(Cl)cccc2Cl)sc1C,-2.89%
27,O=C(Nc1ccc2c(c1)OCO2)c1ccc(N2C(=O)c3ccccc3C2=O)cc1,-5.61%
